# Mtb RmlCD inh – inhibitors of Mycobacterium tuberculosis RmlC and RmlD coupled enzymes. RmlC+RmlD coupled enzyme assay, percent inhibition; primary screen in compound mixtures. actives 0.03% (n = 160,000). P9WH09+P9WH11. AID 1533. inhibition, % at 3.6 µM; in the data active = inhibition mostly above about 34%, no sharp cut-off
# Target sequence (P9WH09 whole entry, looked up): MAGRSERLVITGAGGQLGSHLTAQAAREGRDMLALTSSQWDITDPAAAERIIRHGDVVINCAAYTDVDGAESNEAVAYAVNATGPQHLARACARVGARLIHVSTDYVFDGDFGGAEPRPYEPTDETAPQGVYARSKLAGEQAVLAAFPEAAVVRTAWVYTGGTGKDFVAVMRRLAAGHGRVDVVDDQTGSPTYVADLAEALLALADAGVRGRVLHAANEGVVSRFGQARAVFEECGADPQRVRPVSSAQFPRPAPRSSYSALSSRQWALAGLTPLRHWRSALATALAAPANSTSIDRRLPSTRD
# Target sequence (P9WH11 whole entry, looked up): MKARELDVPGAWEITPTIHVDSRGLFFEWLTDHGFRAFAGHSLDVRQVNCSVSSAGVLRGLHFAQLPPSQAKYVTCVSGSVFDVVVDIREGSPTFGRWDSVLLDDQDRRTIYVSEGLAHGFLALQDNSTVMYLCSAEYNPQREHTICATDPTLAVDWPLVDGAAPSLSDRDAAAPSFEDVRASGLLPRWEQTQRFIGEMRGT
# VHR inh abs – blocks human VHR1 dual specificity phosphatase; P51452; recombinant VHR phosphatase, pNPP absorbance; inhibition, % at 13.3 µM; actives 0.52% (n = 290,000); in the data active = inhibition above about 50%
# * marks the source's active call; other numbers are inactive results; ? = inconclusive; . = no result given. Most compounds without a hit are left out; they make up all but 0.54% or so of the library.
SMILES,Mtb RmlCD inh,VHR inh abs
Fc1ccccc1N1CC(c2ccccc2)C(c2cccs2)=N1 (stereo not drawn),0,24
Cc1ncc(CN2CCCC(C(=O)Nc3ccc(-c4cccc(F)c4)cc3)C2)n1C (stereo not drawn),.,12
CN(C)c1c2ccccc2nc2c(F)c(F)c(F)c(F)c12,41*,21
CSCCC(NS(=O)(=O)c1ccc2c(c1)oc(=O)n2C)C(=O)NC1CCCCC1 (stereo not drawn),.,21
O=c1[nH]c(C2CCN(S(=O)(=O)c3ccc(S(=O)(=O)NC4CC4)cc3)CC2)nc2c1nnn2Cc1ccccc1,.,-17
COc1cc(/C=N/NC(=O)CCC(=O)Nc2ccc(C)cc2)ccc1O,16,52*
CN(C)C(CNc1ccc(S(C)(=O)=O)cc1[N+](=O)[O-])Cc1ccccc1 (stereo not drawn),.,56*
CN1CCc2c(sc(NC(=O)c3cc(Cl)sc3Cl)c2C(N)=O)C1,.,17
COc1ccc(-c2cc(-c3ccccc3)nc(Cl)n2)cc1OC,.,51*
O=C(Nc1ccc(F)cc1)C1CC(=O)n2c(nc3ccccc32)N1 (stereo not drawn),35,3
Cc1ccc(NC2CCCN(C(=O)c3ccc4[nH]ccc4c3)C2)cc1C (stereo not drawn),.,21
CCOc1ccccc1C(=O)NC(C(=O)Nc1cccnc1)C(C)C (stereo not drawn),2,10
O=C(NCCN1CCOCC1)c1ccc([N+](=O)[O-])cc1[N+](=O)[O-],-8,8
Cc1ccccc1C(=O)/C(C#N)=N/Nc1c(C)n(C)n(-c2ccccc2)c1=O,.,51*
NC(=Nc1ccc(Br)cc1)c1ccccc1,.,51*
Cc1ccc(C)c(Cn2nc(-c3ccccc3)ccc2=O)c1,.,53*
Cn1c(=O)[nH]c(=O)c2c1nc(N/N=C/C(Br)=C/c1ccccc1)n2CCO,-6,-16
CCn1c(CNC(=O)c2ccc(F)cc2)cc2ccccc21,.,30
Cc1cc(O)c(NC(=O)c2cc([N+](=O)[O-])ccc2Cl)cc1C,-10,-10
COc1ccc(S(=O)(=O)N2CCOCC2)cc1OC,11,-11
CCOc1ccc(C(C(=O)NCC2CCCO2)N(Cc2cccs2)C(=O)c2snc(C(N)=O)c2N)cc1 (stereo not drawn),.,10
CS(=O)(=O)N1CCN(c2ccc([N+](=O)[O-])c(NCc3ccc(Cl)cc3)c2)CC1,.,90*
O=C(Nc1ccc(F)cc1F)c1ccc(COc2c(F)c(F)cc(F)c2F)o1,12,36
CCOC(=O)Cc1csc(NC(=S)NC(=O)c2ccccc2C)n1,-6,53*
CC(C)NC(=O)c1ccc(CSCc2ccccc2Cl)o1,.,57*
SMILES,Mtb RmlCD inh,VHR inh abs
Cc1ccc(CSc2ccc(-c3ccco3)nn2)cc1,14,53*
COc1ccc(NC(=O)Cn2cnc3c(oc4nc5c(cc43)COC(C)(C)C5)c2=O)cc1,.,13
COc1ccc(NC(=O)C2CCCN2S(=O)(=O)c2cccc3nsnc23)c(OC)c1 (stereo not drawn),.,60*
Cc1cc2sc(C(=O)O)c(C)c2s1,.,22
COc1ccc(S(=O)(=O)N2CCOCC2)cc1N=Nc1sc(N)nc1-c1ccccc1,?,56*
CC1CCCCC1N(C)C1CCN(C(=O)CNC(=O)/C=C/c2cccc(Cl)c2)CC1 (stereo not drawn),.,18
Cc1cc2ccccn2c1C(=O)c1ccc([N+](=O)[O-])o1,22,13
O=C(Cn1c(=O)oc2ccccc21)Nc1ccc(F)c(F)c1,.,57*
O=C(Nc1c2c(nn1-c1ccc(F)cc1)CS(=O)(=O)C2)c1ccc2c(c1)OCO2,.,-9
CCCCn1c(=O)c2c(nc3n2CCCN3Cc2ccccc2)n(C)c1=O,.,58*
COc1ccc(NC(=O)c2nnn(CC(=O)Nc3ccc4c(c3)OCO4)c2N)c(OC)c1,.,8
Cc1noc(C)c1S(=O)(=O)Nc1ccc(C#N)cc1,.,5
O=C(O)CCc1nn2c3ccccc3nc2n(CCN2CCCCC2)c1=O,12,20
CCN1CCN(c2ccc(S(=O)(=O)N3CCCC3)cn2)CC1,-6,19
CCC(CC)NC(=O)COC(=O)CCC(=O)c1cccs1,-6,52*
CCN(CC)S(=O)(=O)c1cccc(NC(=O)CN2C(=O)c3ccc([N+](=O)[O-])cc3C2=O)c1,0,34
OC1CCC(Nc2ncnc3sccc23)CC1 (stereo not drawn),.,-3
COc1ccc(C(=O)Nc2cc(C)nn2-c2cccc(F)c2)cc1OC,.,10
COc1ccc(-n2c(O)cnc2Nc2nc(C)cc(C)n2)cc1OC,11,24
CCOc1ccccc1C(=O)Nc1ccccc1-c1ccccc1,9,-4
Cc1cc(C)n(-c2cc(C(=O)O)cc(C(=O)O)c2)n1,-4,53*
COc1ccc(/C=N/NC(=O)c2cc[n+]([O-])cc2)cc1OC,.,26
CCCCN(CCCC)CCCNC(=O)Cn1cc2c(n1)-c1c(oc(C(=O)N3CCCC3)c1C)CC2,.,29
Cc1cccn2c(=O)c3cc(C(=O)NCCN4CCOCC4)c(=N)n(CCCN4CCOCC4)c3nc12,.,55*
COc1ccc2c(c1)c(=O)oc1c(C)c(OCc3ccc(C(=O)O)cc3)ccc12,.,52*
SMILES,Mtb RmlCD inh,VHR inh abs
CCSCc1nnc(SCC(=O)Nc2ccc(OC)cc2)n1C,-4,57*
CS(=O)(=O)N(CC(=O)NCC1CCCO1)c1cccc([N+](=O)[O-])c1 (stereo not drawn),-4,56*
COc1ccc(-c2cc(C(F)(F)F)n3nc(C(=O)Nc4cc(C)on4)cc3n2)cc1OC,10,-12
COc1ccc(/C(C)=N/NC(=S)NCCc2ccccc2)c(O)c1,.,-3
CC(=O)Nc1ccc(NC(=S)NC(=O)C2CCCC2)cc1,.,60*
CCN1CCSc2ccc(C(=O)NCc3ccc(OC(C)C)cc3)cc21,.,53*
Cc1ccc2nc(-c3cccnc3)cc(C(=O)Nc3ccc(F)cc3C)c2c1,-10,53*
COc1ccc(OC)c(CNC(=O)C2CCN(S(=O)(=O)N3CCCCC3)CC2)c1,.,51*
O=C(O)CCC(=O)N1N=C(c2ccccc2)CC1c1ccc(Br)cc1 (stereo not drawn),.,73
COc1ccc(NC(=O)/C(C#N)=C/c2ccc(OCCN3CCOCC3)c(OC)c2)c(OC)c1,.,12
COc1cccc(NC(=O)CCNC(=O)N2CC(=O)Nc3ccccc32)c1,.,31
COc1cccc(-c2noc(CCCC(=O)Nc3ccc(C(N)=O)cc3)n2)c1,0,-3
Cc1ccc2nc(NC(=O)c3cc(-c4ccco4)nc4ccccc34)sc2c1,5,13
CCN(CC)Cc1c(O)ccc2c(=O)c(-c3ccccc3OC)coc12,.,2
CCn1nc(C)c(CN2CCC(Oc3ccc(C(=O)N4CCCC4)cc3)CC2)c1C,.,57*
N=C1C(c2nc3ccccc3c(=O)[nH]2)=C(O)CN1c1ccccc1,5,16
Cc1nnc2n(Cc3ccccc3)c(=O)c3c4c(sc3n12)CCCC4,.,8
Cc1cccc(NC(=O)C2CC(O)CN2C(=O)Oc2ccccc2)c1 (stereo not drawn),.,2
CSc1nc2ccc3nc(NC(=O)c4ccc(Cl)s4)sc3c2s1,6,53*
CCCN1C(=O)c2ccccc2NC1c1ccc(OC)cc1OC (stereo not drawn),-4,8
O=C(Nc1ccc(F)c(Cl)c1)Nn1cnnc1,.,26

# Compound activity deposited in PubChem BioAssay by several laboratories.
